These sequences were tested against ZDHHC20 (assay: pooled miR-30 sensor sort-seq; sequence = guide strand). Details: shRNA.
TTGTAACAGAAGCTTGTTCTGG gave a sensor-assay potency score (higher = more potent) of -0.283. TCTTGTTGTCTTTCTTGGCTGA gave a sensor-assay potency score (higher = more potent) of 0.533. TTTCTTGTTGTCTTTCTTGGCT showed a sensor-assay potency score (higher = more potent) of -0.0932. TTCTTCAGCTCCATTCTCCAGC was tested, and the sensor-assay potency score (higher = more potent) was -0.419. Work on TATAGATAGGTAAAGCTCTTGC yielded a sensor-assay potency score (higher = more potent) of -0.117. Sequence TTTTGCACGTGTATCTGTCAGT has a sensor-assay potency score (higher = more potent) of -0.551. In the case of TTGGACAAGTAGAACTCTTTGG, the sensor-assay potency score (higher = more potent) was -0.323.

What follows are sequences tested against ZDHHC24 in the same assay as above. Details: shRNA.
Work on TTGCCGAAGCCCACGCAGCGGC yielded a sensor-assay potency score (higher = more potent) of -1.27. TCCCATGGAAGAGCAGCCCAGC showed a sensor-assay potency score (higher = more potent) of -1.99. In the case of TGTGAGCAACATGAGCCAGGGA, the sensor-assay potency score (higher = more potent) was -0.189. TCTGCCTGTGAGCAACATGAGC gave a sensor-assay potency score (higher = more potent) of -1.73. For TGCCAGAGACACTCTGCCTGTG, the sensor-assay potency score (higher = more potent) was -0.683. TGAAGCAGCAGGCACAGGAAGG showed a sensor-assay potency score (higher = more potent) of -1.8. TAGCAGTAAGCCCAGCCCTGGC showed a sensor-assay potency score (higher = more potent) of -1.6. TAGTTGCCGAAGCCCACGCAGC gave a sensor-assay potency score (higher = more potent) of -1.53. AGACACTCTGCCTGTGAGCAAC showed a sensor-assay potency score (higher = more potent) of -2.01. TTGAGCAGCTGGAAGGCGGCCA gave a sensor-assay potency score (higher = more potent) of -0.092. Work on CCTGTGAGCAACATGAGCCAGG yielded a sensor-assay potency score (higher = more potent) of -2.43. For TGAGCAACATGAGCCAGGGAAG, the sensor-assay potency score (higher = more potent) was -1.75.

The sequences below were run against ZDHHC4 in the same assay as above. Details: shRNA.
TAGAAAGATCTCTTGAAGGTTG showed a sensor-assay potency score (higher = more potent) of 0.193. TACAGGACAAACAACAGGTAGC showed a sensor-assay potency score (higher = more potent) of -0.502. Work on TTATACAGGAAAATATCTGTGC yielded a sensor-assay potency score (higher = more potent) of 0.584. ATCTCTTGAAGGTTGCTCCGAA was tested, and the sensor-assay potency score (higher = more potent) was -0.154. Sequence TTGCTTTTGTTATAATGCCAGG has a sensor-assay potency score (higher = more potent) of -1.32. In the case of TAAACGGGAACTACAGCTCAAA, the sensor-assay potency score (higher = more potent) was -0.745. TACCACTCGTTAGTAGTCTGGT was tested, and the sensor-assay potency score (higher = more potent) was -0.0383. Sequence ATACAGGACAAACAACAGGTAG has a sensor-assay potency score (higher = more potent) of -1.34. TACTGAATAAGAAAGACCGTGT was tested, and the sensor-assay potency score (higher = more potent) was 0.745. Sequence TTTGCTTTTGTTATAATGCCAG has a sensor-assay potency score (higher = more potent) of -0.404. For TAAATCTGACATCACCACCAAG, the sensor-assay potency score (higher = more potent) was -0.923. TTGGAAACATCACTTCATCAAA was tested, and the sensor-assay potency score (higher = more potent) was -1.15.

The sequences below were run against ZDHHC6 in the same assay as above. Details: shRNA.
In the case of TTATTCTTGAAACACCTTCTAT, the sensor-assay potency score (higher = more potent) was -0.81. Work on TTCTTGTAGATTTTCAAACTTG yielded a sensor-assay potency score (higher = more potent) of -0.053. TGAAATTCACACTTCCTCCAGT showed a sensor-assay potency score (higher = more potent) of -0.0351. In the case of AACTGTTCTATTGTTAAGCTGT, the sensor-assay potency score (higher = more potent) was -0.493. TTTTCTAGGGAACCAACCCCTT was tested, and the sensor-assay potency score (higher = more potent) was -1.12. With TCTTCTATTACTTTATAGCGAA the sensor-assay potency score (higher = more potent) was -0.958. In the case of TTCTGCAGTGATGTGAACGTGG, the sensor-assay potency score (higher = more potent) was 0.312. In the case of TATTCTTGAAACACCTTCTATA, the sensor-assay potency score (higher = more potent) was -0.715. Sequence TTGGTAACCACAACAGTTGTTG has a sensor-assay potency score (higher = more potent) of -0.394.

Reference: the OligoGym collection
